# The whole screen tested about 320,000 compounds, of which about 7,600 (2.4%) were called active. About 3% were inconclusive and are not listed. This is one part of a sample in which actives are shown more often than they occur. Calls come from the whole dose curve; as a rule, active = well fitted activation curve with a large enough effect; inconclusive = small, poorly fitted or top-dose-only effect; inactive = no such curve, though single readings can be large or run the other way.
# Test: qHTS Assay for NPC1 Promoter Activators; note: nearly all actives have a fitted effect of over 60% in size;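 for activation: reporter is driven by a mutant NPC1 promoter; % of control where 0% means no effect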
# Settings: Huh7 NPC1 promoter luciferase reporter, 24 h; series mostly up to 9.22 µM; activation: at the top concentration
# Procedure, shortened: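 NPC1 promoter–luciferase Huh7 cells; 24 h compound; luminescence.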
# Potency is the fitted concentration of half-maximal effect.
Structure (SMILES),activation,Potency
O=C(NCc1ccccc1CN1CCCC1)c1cccc(S(=O)(=O)Nc2ccc(F)cc2)c1,-2.83% (inactive),
CC(=O)NS(=O)(=O)c1ccc(NC(=O)C2C3C=CC(C3)C2C(=O)O)cc1 (stereo not given),-4.5% (inactive),
Cc1cc(C(=O)NNC(=S)Nc2ccccc2C)cs1,,3160 nM (active)
COc1ccc(C(=O)OCC(=O)N2CC(=O)Nc3ccccc32)cc1Br,0.925% (inactive),
COc1ccc(C(=O)NCc2ccc(C)cc2)cc1S(=O)(=O)N1CCCC1,-2.7% (inactive),
CC1(C)CC(=O)C=C(c2ccc3ncccc3c2)C1,-0.503% (inactive),
COc1cc(SC)ccc1C(=O)NCCOc1ccccc1Cl,,3160 nM (active)
O=C(COC(=O)c1ccccc1Br)Nc1nnc(-c2ccccc2)o1,-2.45% (inactive),
COc1cc(OC)cc(-c2nc(=S)n3ccsc3n2)c1,9.02% (inactive),
Cc1cccc(NC(=O)Nc2ccc3c(c2)OCO3)n1,,1780 nM (active)
CC(C)n1c(COc2ccccc2)nc2ccccc21,5.01% (inactive),
COCCN(Cc1ccccc1)C(=O)Cc1ccc(S(=O)(=O)N2CCOCC2)s1,-0.21% (inactive),
Cc1nc(/N=C(\N)NC(=O)NC2CCCCC2)nc2ccccc12,-17.1% (inactive),
Cc1ccccc1OCC(=O)Nc1ccc(N2CCN(C(=O)C(C)C)CC2)c(Cl)c1,-14.2% (inactive),
C=CCN(CC=C)C(=O)CN1C(=O)c2ccccc2C1=O,-3.84% (inactive),
CSc1ncccc1C(=O)Nc1ccc2c(c1)OCO2,-0.125% (inactive),
O=C(COC(=O)Cc1ccc(Br)cc1)Nc1ccc(N2CCOCC2)cc1,-1.47% (inactive),
O=C(CCc1ccccc1)Nc1cccc(-c2nnc(-c3ccco3)o2)c1,15.9% (inactive),
CC(C(=O)Nc1ccc(S(=O)(=O)N2CCCC2)cc1)N(C)Cc1ccc(F)cc1 (stereo not given),-1.43% (inactive),
O=C(CSc1nnc(Nc2ccccc2F)s1)NC1CCCC1,4.95% (inactive),
CC1(C)CN(c2ccc(-c3ccnc4ncnn34)cc2)C1=O,10.3% (inactive),
COc1cccc(C2=CC(=O)C[C@H](c3ccc(OC)c(OC)c3)C2)c1,0.572% (inactive),
COc1ccc(-c2nc(-c3ccccc3)no2)c(OC)c1,,3550 nM (active)
CCC(=O)NC(=S)Nc1ccc(NC(=O)c2ccco2)c(Cl)c1,4.41% (inactive),
O=C(NC1CCCCCC1)C1CCN(C(=O)c2ccc(Cl)cc2)CC1,-1.36% (inactive),
CC1CCCC(C)N1C(=O)CSc1nnnn1C1CCCC1 (stereo not given),24.7% (inactive),
O=C(Cn1nnc(-c2ccccc2)n1)NC(=O)NC1CCCC1,-1.17% (inactive),
O=C(CNC(=O)c1ccc(F)cc1)c1ccccc1,,1410 nM (active)
Cc1cnc(C(=O)OCC(=O)N2CCc3ccccc32)cn1,9.65% (inactive),
O=C(/C=C/c1ccc(N2CCOCC2)cc1)c1ccccc1,,2000 nM (active)

# Source: PubChem BioAssay AID485313 (National Center for Advancing Translational Sciences (NCATS), 2010)
